# Assay results from PubChem BioAssay AID2069 (Sanford-Burnham Center for Chemical Genomics, 2009).
# Screen size: about 1,200 compounds; about 210 (18%) were called active. Only a sample is shown. Unmarked numbers belong to inactive results. Rule as the data show it: active = inhibition above about 30%; inactive = the rest.
# Experiment: fluorescence readout artefact check – biochemical, HTRF, uHTS, artefact control for SUMOylation inhibitor project, confirmation (AID 2069)
# Details: HTRF interference counterscreen, at 35 µM, hits give high values
row,Structure (SMILES),inhibition
1,CC(=O)NC1C(=O)N(CCN2CCOCC2)c2ccc(Br)cc21 (stereo unspecified),32.2% (active)
2,Fc1ccc(NC(=S)Nc2cccc3ccccc23)cc1F,-11.7%
3,O=C1N/C(=N/N=C/c2ccccc2O)SC1Cc1ccc(F)cc1 (stereo unspecified),64% (active)
4,Cc1ccc(-n2c(-c3cc(-c4ccco4)[nH]n3)n[nH]c2=S)c(Br)c1,16.4%
5,COc1ccc(-c2nc3c(c(SCC(=O)Nc4cccc(O)c4)n2)Cc2c(CO)cnc(C)c2O3)cc1,-1.05%
6,Cc1ccc(C(=O)NC(C)c2nc3ccccc3n2CC(=O)Nc2c(C)cc(C)cc2C)cc1 (stereo unspecified),25.5%
7,C=CCn1c(SCC(=O)N2N=C(c3ccco3)CC2c2ccco2)nnc1-c1ccncc1 (stereo unspecified),-5.2%
8,Cc1ccoc1C(=O)NCCCNC(=O)c1occc1C,0.95%
9,Nc1nnc(-c2cc3c(ccc4ccccc43)oc2=O)s1,30.1% (active)
10,COc1ccc(N2C3=C(CC4=C2CCCC4=O)C(=O)CCC3)cc1,18.1%
11,O=c1oc2cc(O)ccc2cc1-c1ccc(F)cc1,45.8% (active)
12,CCOc1cc(/C=N/N=C(\N)c2nonc2N)cc(Br)c1OCc1cccc2ccccc12,0.3%
13,CC(=O)Oc1ccc2c(C)c(CC(C)O)c(=O)oc2c1 (stereo unspecified),42.2% (active)
14,COCCN=c1scc(-c2ccco2)n1/N=C/c1ccc(O)c(O)c1O,-18.7%
15,O=c1[nH]c(Nc2ccc(F)cc2)cc2ccccc12,29.8%
16,CCCCn1c(=O)[nH]c(=O)c2c1nc(-c1ccc(-c3ccc(F)cc3)o1)n2C,21.7%
17,Cc1ccc(S(=O)(=O)c2cc3c(=O)n4ccccc4nc3n(Cc3ccco3)c2=N)cc1,-2.55%
18,Cn1c(=O)n(C)c2cc(S(=O)(=O)NCCO)ccc21,-3.1%
19,CC(=O)Oc1c(/C=C(\C#N)C(N)=O)[nH]c2ccccc12,-17.9%
20,CN(C)c1cccc2cccc(N(C)C)c12,13.3%
21,COc1ccc(Cc2n[nH]c(=S)n2NC(=O)Nc2ccc(Cl)c(Cl)c2)cc1,54.1% (active)

row,Structure (SMILES),inhibition
1,CCOc1cc2c(C#N)c(N3CCNCC3)nc(N)c2c(N)n1,47.2% (active)
2,C=CCn1c(NS(=O)(=O)c2ccccc2)c(S(=O)(=O)c2ccc(C)cc2)c2nc3ccccc3nc21,23.6%
3,CCC(NC(=O)Nc1ccc(O)cc1)(C(F)(F)F)C(F)(F)F,-9.2%
4,Cc1cc(=O)[nH]c(-n2[nH]c(C)cc2=O)n1,-1.85%
5,S=C(Nc1cccc(Cl)c1)Nc1ccc2cn[nH]c2c1,2.35%
6,N#Cc1c(N)n(-c2cccc(C(=O)O)c2)c2nc3ccccc3nc12,33.5% (active)
7,COc1cc(/C=C(\C#N)C(=O)Nc2cccc(C(=O)O)c2)ccc1OCc1ccc(Cl)cc1,19.7%
8,Cc1c(N=C2C=CC(=O)c3ccccc32)c(=O)n(-c2ccccc2)n1C,-29.4%
9,Cc1cc(/C=N/n2c(COc3ccccc3C)nc3ccccc3c2=O)c(O)c([N+](=O)[O-])c1,-15.5%
10,Cc1sc2nc3ccc(NCc4ccco4)nn3c(=O)c2c1C,44.4% (active)
11,Nc1ccc2nn(-c3ccccc3)nc2c1,66% (active)
12,CCOc1cccc2cc(-c3nnc(NCc4ccco4)s3)c(=O)oc12,26.9%
13,O=C(NC(=S)Nc1cccc2c(O)cccc12)c1ccccc1[N+](=O)[O-],-1.65%
14,CCOC(=O)c1c(CSc2ccccc2)n(C)c2cc(Br)c(OCC(O)CNC(CO)(CO)CO)cc12 (stereo unspecified),0.05%
15,CC(=O)c1sc2nc(CSc3nnnn3-c3ccccc3)[nH]c(=O)c2c1C,0.9%
16,CCCCn1c(NC(=O)c2ccccc2Cl)c(C#N)c2nc3ccccc3nc21,20.8%
17,N#CC1=C(N)N2C(=C(C#N)C1c1ccc(Br)cc1)Nc1ccccc12 (stereo unspecified),7.05%
18,CN(c1ccccc1)c1ccc(/C=C(\CCC(=O)O)c2nc3ccccc3s2)cc1[N+](=O)[O-],7.85%
19,Cc1cc(/C=C2\SC(=S)NC2=O)c(C)[nH]1,3.5%
20,O=C(O)c1cc2cccc(S(=O)(=O)N3CCOCC3)c2cc1O,49.6% (active)
21,COc1ccc2c(c1)CC/C(=C\Nc1ccc3c(c1)OCO3)C2=O,-3.55%

row,Structure (SMILES),inhibition
1,Cc1cccc2c(N=Nc3ccc(S(=O)(=O)Nc4cccc(Cl)c4)cc3[N+](=O)[O-])c(O)[nH]c12,-2.75%
2,CCOc1cc(CNc2ccccc2SC)ccc1O,-6.3%
3,COc1ccc(C=Nc2cccc3ncccc23)cc1,-4.65%
4,COc1ccccc1/C=N/NC(=O)c1ccc(CN2C(=O)c3cccc4cccc2c34)cc1,48.2% (active)
5,Cc1nn(-c2ccccn2)c2c1C(=O)C(Br)CC2 (stereo unspecified),-0.05%
6,O=C(CN1C(=O)S/C(=C\c2ccccc2)C1=O)NNC(=O)c1ccccc1O,2.55%
7,COc1ccc(C2=NN(C(=O)CCCC(=O)O)C(c3cn(-c4ccccc4)nc3-c3ccccc3)C2)cc1 (stereo unspecified),4.9%
8,Cc1cc(=O)oc2cc(OCc3ccc(C(=O)OCC(=O)Nc4ccc(N(C)C)cc4)cc3)ccc12,11.7%
9,Nc1c(C(=O)NCc2ccco2)c2nc3ccccc3nc2n1CCc1ccccc1,11%
10,COc1cccc(Cn2cccc(NC(=O)NC3CCCCC3)c2=O)c1,-4.4%
11,Oc1ccccc1N=Cc1c(O)ccc2ccccc12,-5.9%
12,COc1ccc(C(=O)CSc2nnc(-c3ccco3)c(-c3ccco3)n2)cc1,-2.15%
13,NNc1nc2c(Cl)ccc(Cl)c2s1,-0.55%
14,CCOC(=O)c1c2ccc(OCC(=O)N/N=C/c3ccc(C)cc3)cc2n2ccccc12,19.8%
15,COc1cc2c(cc1OC)C(C)=NC1(CCCCC1)C2,31.6% (active)
16,NC(=O)C1CCN(C2=C(NS(=O)(=O)c3ccc(Cl)cc3)C(=O)c3ccccc3C2=O)CC1,-20.8%
17,O=C(O)/C=C\c1cn(-c2ccccc2)nc1-c1cc2ccccc2o1,48.1% (active)
18,COc1c(C)oc2cc(O)ccc2c1=O,41% (active)
19,C=CCn1c(NC(=O)c2ccc(Br)o2)c(S(=O)(=O)c2ccccc2)c2nc3ccccc3nc21,8.1%
